The results in this text go back to PubChem BioAssay (NCATS).

SMILES strings stand for the structures. The source made the active and inactive calls. Where a call stands in place of a potency, no number is given. Calls follow the shape of the dose curve; as a rule, active = well fitted cell-killing curve with a large enough effect; inconclusive = small, poorly fitted or top-dose-only effect; inactive = flat fitted curve, though single readings scatter.
Potency is read from the fitted curve at half-maximal effect.

A short description of the experiment: MultiTox-Fluor Cytotoxicity Assay - LYMP1-003 - Live Cells (AID 962). The note with it: LYMP1-003 lymphoblastoid cells, MultiTox-Fluor live-cell protease fluorescence; series mostly up to 92.2 µM. An excerpt: NIH Chemical Genomics Center [NCGC]
NIH Molecular Libraries Screening Centers Network [MLSCN]
National Institutes of Environmental Health Sciences [NIEHS]
National Toxicology Program [NTP]
We have developed a 1536-well cell-based assay for quantitative high throughput screening (qHTS) against a number of cell lines to determine in vitro cytotoxicity of small molecules. This particular assay uses a human lymphoblastoid cell line (LYMP1-003) purchased from Coriell Institute.
NCGC Assay Protocol Summary:
The MultiTox-Fluor Cytotoxicity Assay (Promega) is a homogeneous method to simultaneously measure the relative number of live and dead cells in culture by detecting changes in cell membrane integrity. There are two fluorogenic peptide substrates in the assay reagent. Viable cells are determined when the cell-permeant substrate (GF-AFC) enters the cell and is cleaved by protease from live cells resulting in liberated fluorophore. This live-cell protease activity restricted to viable cells is proportional to cell number. The dead cells are determined by using fluorogenic cell-impermeant peptide substrate (bis-AAF-R110) which cleaved by dead cell proteases leaking from damaged cell membrane.
Using the MultiTox-Fluor Cytotoxicity Assay, the relative number of live cells was measured in the lymphoblastoid cell line with complete culture medium following compound treatment for 16 hours. The assay was performed in opaque black Kalypsys 1536-well plates. In the screen, tetraoctylammonium bromide was used as positive control. Library compounds were measured for their ability to cause acute toxicity in the cell line, as reflected by a decrease in live cell protease activity, in a concentration-dependent manner. […] AC50 values were determined from concentration-response data modeled with the standard Hill equation.
qHTS protocol for MultiTox-Fluor Cytotoxicity assay
[Step] [Parameter] [Value] [Description]
1. Reagent; 5 uL; 2500 lymphoblastoid cells/well
2. Time; 5 hr; 37 C incubation
4. Controls; 23 nL; Tetraoctylammonium bromide 6.4pM to 92 uM
5. Time; 16 hr; 37 C incubation
6. Reagent; 5 uL; MuliTox-Fluor Assay reagent
7. Time; 60 min; Room Temperature
8. Detection; live-cell fluorescence (Ex/Em=405/510); EnVision plate reader
Keywords: cell viability, cytotoxicity, lymphoblastoid cell line, fluorescence, NTPHTS, NTPHTS_NCGC, NIEHS, EPA, DSSTox, MLSMR, MLSCN, NIH Roadmap, qHTS, NCGC
On to `CC(=O)c1ccc(S(=O)(=O)NC(=O)NC2CCCCC2)cc1`, for which the Potency result is “inactive”. The entry for `O=C1NC(=O)C(c2ccccc2)(c2ccccc2)N1` is “inactive”; for `O=c1c(O)c(-c2ccc(O)cc2)oc2cc(O)cc(O)c12` it is “inactive”. For `O=C(O)c1cc(O)c2c(c1)C(=O)c1cccc(O)c1C2=O` the value was “inactive”; for `CCCCC1C(=O)N(c2ccccc2)N(c2ccccc2)C1=O`, “inactive”. Take `CCCNC(=O)NS(=O)(=O)c1ccc(Cl)cc1`: the Potency entry was “inactive”. The entry for `CN(C)CCC(c1ccccc1)c1ccccn1` (centres undefined) is “inactive”; for `O=C(O)Cc1cccc2ccccc12` it is “inactive”. `CCn1cc(C(=O)O)c(=O)c2ccc(C)nc21`: the Potency result is “inactive”. The entry for `CC(=O)O[C@]1(C(C)=O)CC[C@H]2[C@@H]3C=C(Cl)C4=CC(=O)[C@@H]5C[C@@H]5[C@]4(C)[C@H]3CC[C@@]21C` is “inactive”. The entry for `O=c1[nH]cnc2c1ncn2[C@H]1CC[C@@H](CO)O1` is “inactive”; for `O=c1c(-c2ccc(O)cc2)coc2cc(O)ccc12` it is “inactive”. The entry for `O=c1cc(-c2ccc(O)cc2)oc2cc(O)cc(O)c12` is “inactive”.

Consider `CC1=C(/C=C/C(C)=C/C=C/C(C)=C/C(=O)Nc2ccc(O)cc2)C(C)(C)CCC1`, for which the Potency is 50.1 µM (active).
